High-throughput results deposited in PubChem BioAssay by several laboratories.
The list is not random: actives were taken first. Their share in the collection is about 2.1%.
Measles CPE: compounds protecting cells from measles virus cytopathic effect, primary screen, measles RdRp inhibitor project, single point, MLSMR library, absorbance | Measles virus-infected cells, CPE protection | protection (pct of control), % at 4 µM | hit rate 1.5% among 140,000; in the data active = protection mostly above about 24%, no sharp cut-off; inactive = mostly below about 26%
IL1B cytotox: cytotoxicity in IL-1B stimulated HUVEC, primary screen, cytotoxicity control for IL-1B NFkB translocation project, imaging, Hoechst nuclear count, IL-1B stimulus. HUVEC cell count loss. cell count reduction, % at 2 µM. AID 845, 2007. hit rate 0.41% among 94,000;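 active = cell count reduction more than 3 SD above the screen-wide mean, cut at about 70% in these data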
IL1B NFkB inh: inhibitors of IL-1B driven NFkB p65 nuclear import, primary screen, imaging, HUVEC, IL-1B stimulus, high-content imaging. HUVEC IL-1B NFkB p65 nuclear translocation imaging. hit rate 0.43% among 94,000. inhibition, % at 2 µM;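 active = inhibition above about 30% together with a positive call from visual inspection of the well image, limit read from the data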;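 also: nuclear over cytoplasmic p65 intensity ratio measured by imaging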
NFkB transloc pot: enhancers of NFkB p65 translocation in HUVEC – imaging, IL-1B stimulus, high-content imaging, primary screen | HUVEC IL-1B NFkB p65 nuclear translocation imaging | activation, % at 2 µM | hit rate 0.3% among 94,000 | AID 819, 2007;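 active = activation above 40%, about the mean plus 3 SD, also judged a hit on visual image review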;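 also: percent activation is computed from the nuclear over cytoplasmic p65 intensity ratio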
Of the large screens only hits and unclear results are named; the others gave an inactive call.

CC(C)(NO)/C(=N/O)c1cccs1	none
Cc1ccc(NC(=O)Cc2nnc(SCC(=O)c3ccc(Br)cc3)n2C)cc1Cl	none
COC(=O)c1ccccc1OCC(=O)N1CCN(c2ccc(OC)cc2)CC1	none
CC(=O)/C(C#N)=C1\NC(=O)C(Cc2ccc(C)c(C)c2)S1 (stereo not given)	Measles CPE 68.5 (no result: IL1B cytotox, IL1B NFkB inh, NFkB transloc pot)
O=c1c2ccccc2nc(CSc2ncnc3nc[nH]c23)n1-c1cccc(C(F)(F)F)c1	Measles CPE 27
CCCc1cc(=O)[nH]c(NCc2ccc(Cl)cc2)n1	IL1B cytotox 90
CCCN1C2=NCCN2c2ccccc21	Measles CPE 45
COc1ccccc1S(=O)(=O)Cc1ccc(C(=O)NC2CCCCC2)o1	none (no result: Measles CPE)
N#C/C(=C/c1ccc(N2CCCCCC2)o1)c1ccc(F)cc1	IL1B NFkB inh 44.2
CCc1ccc(N/C(SC)=C(/C#N)C(N)=O)cc1	Measles CPE 40
Cc1onc(-c2c(Cl)cccc2Cl)c1C(=O)Nc1ccc2c(c1)OCO2	none
Cc1oncc1C(=O)NC(C)C	none
COc1cccc(N(C(=O)Cn2nnc(-c3ccc(C)o3)n2)C(C(=O)NC(C)(C)C)c2cccs2)c1 (stereo not given)	none
CCOC(=O)C1C(=O)NC(c2ccccc2)=NC1c1ccc(Cl)cc1 (stereo not given)	none
Cc1ccc(-c2nn3c(C)nnc3s2)cc1NC(=O)c1cccnc1	none
CCNc1nc(NC(C)C)nc(Nn2cnnc2)n1	IL1B cytotox 90, IL1B NFkB inh 96
CCC(C(=O)NC(C)(C)C)N(C(=O)Cn1nnc(-c2cccs2)n1)c1cnc2ccccc2c1 (stereo not given)	Measles CPE 80.2
COc1ccc(C(=O)Nc2nc(C)c(C(=O)N(C)C)s2)cc1OC	Measles CPE 35.4
CCc1c(C(=O)N2CCOCC2)csc1C	IL1B cytotox 91, IL1B NFkB inh 98
COc1ccc(/C=N/NC(=O)C(Cc2c[nH]c3ccccc23)NC(=O)OCC(C)C)cc1[N+](=O)[O-] (stereo not given)	none
Cc1cc(NC(=O)CSc2nc3sc4c(c3c(=O)n2C)CCCC4)no1	Measles CPE 33
COc1ccc(OC)c(C2=NOC(C(=O)N3CCCc4ccccc43)C2)c1 (stereo not given)	Measles CPE 52.0
CC(=O)OCC(=O)[C@@]1(O)CC[C@H]2[C@@H]3CCC4=CC(=O)C=C[C@]4(C)[C@H]3[C@@H](O)C[C@@]21C	none (no result: IL1B cytotox, IL1B NFkB inh, NFkB transloc pot)
CCN(CC(=O)Nc1cccc(Br)c1)Cc1nc2ccccc2c(=O)[nH]1	none
CCOc1ccccc1Nc1nnc(C)c(=O)[nH]1	Measles CPE 60
CN(C)c1nc(N)nc(CSc2nc3cc(Cl)ccc3o2)n1	none
CCOC(=O)c1nn(-c2ccc(F)cc2)c(C)c1C(C)=O	Measles CPE 46.3
CC(C)Nc1nc(SCC(=O)Nc2ccccc2)nc(N2CCOCC2)n1	none
C=CCn1c(SCC(=O)Nc2cc(C)on2)nc2sc3c(c2c1=O)CCCC3	none
COc1ccc(C=NCCC2(O)CC(C)N(C)CC2C)cc1 (stereo not given)	IL1B NFkB inh 40
C[C@]12C=CC(=O)C=C1CCC1C3CC[C@](O)(C(=O)CO)[C@@]3(C)CC3OC312 (stereo not given in full)	Measles CPE 42 (no result: IL1B cytotox, IL1B NFkB inh, NFkB transloc pot)
Cc1cc(C)n2c(SCc3ccccc3Cl)nnc2n1	IL1B NFkB inh 30.9
O=C(Nn1c(O)c(C=C2N=c3ccccc3=N2)sc1=S)c1ccccc1	IL1B cytotox 87.6
Cc1ccc(CO/N=C\Cc2snc(Sc3ncc(C(F)(F)F)cc3Cl)c2C#N)cc1	none (no result: IL1B cytotox, IL1B NFkB inh, NFkB transloc pot)
Cc1cccc(-c2noc(CN(C(=O)C(c3ccccc3)c3ccccc3)C(C)C)n2)c1	none
COc1cccc(C(=O)Nc2ccc(S(=O)(=O)Nc3nccc(C)n3)cc2)c1	Measles CPE 30 (no result: IL1B cytotox, IL1B NFkB inh, NFkB transloc pot)
Cc1ccc(OC2=NS(=O)(=O)c3ccccc32)cc1	Measles CPE 28
O=C(NCc1cccnc1)c1ccc(CS(=O)(=O)c2ccc(Cl)cc2)o1	none
CCOC(=O)Cc1csc(NC(=O)CCNS(=O)(=O)c2ccc3c(c2)CCC(=O)N3)n1	none
COc1ccc(N2C(=O)CC(NCc3ccncc3)C2=O)cc1 (stereo not given)	Measles CPE 44.5
CCc1ccc(C2C(C#N)=C(N)C(C#N)(C#N)C3=CCC(C(C)(C)C)CC32)cc1 (stereo not given)	none
CC(=O)OCCn1c(Br)nc2c1c(=O)[nH]c(=O)n2C	none
COc1cc(C(=O)OCC(=O)c2cc(C)n(C)c2C)cc(NC(=O)c2ccco2)c1OC	Measles CPE 53
